Compounds with a hit are over-represented: about 2.3% of the library has one in this group of screens.
CHO-K1 Ca antag: M1 antagonist counterscreen hit in parental CHO-K1 cells. ATP-induced calcium, Fluo-8 fluorescence. inhibition, % at 3 µM. actives 0.6% (n = 360,000). AID 602250;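 active means inhibition above a per-plate cutoff, the plate's mean sample inhibition plus 3 SD, cut at about 24% in these data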;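 further: 0% = DMSO plus EC80 ATP and 100% = DMSO alone without ATP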
M1 ag: activates human CHRM1 receptor. actives 0.33% (n = 360,000). P11229. AID 588814. CHO-K1 hM1, Fluo-8 calcium fluorescence, agonist mode; 0% DMSO, 100% acetylcholine EC100. activation, % at 3 µM;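 active means activation above the run's mean compound activation plus 3 SD, cut at about 16% in these data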;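 further: peak over basal fluorescence ratio within a 140 s kinetic read after compound addition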
Target sequence (P11229 whole entry, looked up): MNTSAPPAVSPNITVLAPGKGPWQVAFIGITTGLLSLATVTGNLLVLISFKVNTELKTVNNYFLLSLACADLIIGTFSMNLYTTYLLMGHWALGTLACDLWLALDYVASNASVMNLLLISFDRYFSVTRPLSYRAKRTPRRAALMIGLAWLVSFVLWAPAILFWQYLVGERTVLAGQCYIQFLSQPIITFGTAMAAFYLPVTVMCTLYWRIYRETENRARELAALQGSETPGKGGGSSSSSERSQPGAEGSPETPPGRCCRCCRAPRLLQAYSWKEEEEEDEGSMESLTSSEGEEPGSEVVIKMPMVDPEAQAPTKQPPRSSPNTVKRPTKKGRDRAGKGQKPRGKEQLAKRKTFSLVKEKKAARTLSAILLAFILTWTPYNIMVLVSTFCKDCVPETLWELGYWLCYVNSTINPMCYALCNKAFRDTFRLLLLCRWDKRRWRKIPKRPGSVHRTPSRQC
CHRM1 antagonist: antagonists of human M1 muscarinic receptor; AID 588852; CHO-K1 hM1, Fluo-8 calcium fluorescence, ACh EC80 antagonist; inhibition, % at 3 µM; actives 1.3% (n = 360,000);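 active means percent inhibition above its own plate's cutoff, namely the mean of that plate's compound wells plus 3 SD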;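 further: peak over basal fluorescence ratio during 140 s after agonist addition; 0% = ACh EC80 plus DMSO and 100% = DMSO alone without agonist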
M1 PAM parental: counter-screen for M1 PAMs: effect in parental CHO-K1 cells; ATP EC20, Fluo-8 calcium fluorescence; 0% at ATP EC20, 100% at ATP max; activation, % at 3 µM; actives 0.02% (n = 360,000);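 active means activation above the run cutoff, the mean activation of all test compounds plus 3 SD, cut at about 40% in these data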;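 further: peak over basal fluorescence ratio in a 140 s read after ATP addition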
CHRM1 PAM: potentiates human M1 receptor response to acetylcholine | P11229 | CHO-K1 hM1, Fluo-8 calcium fluorescence, ACh EC20; 0% = ACh EC20, 100% = maximal ACh | activation, % at 3 µM | actives 0.088% (n = 360,000); in the data active means activation above about 19%, passing the limit was not always enough
CHO-K1 Ca ag: M1 agonist counterscreen hit in parental CHO-K1 cells. Fluo-8 calcium fluorescence; scaled to maximal ATP response, vehicle zero. activation, % at 3 µM. actives 0.48% (n = 360,000). AID 602248; in the data active means activation above about 15%;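 further: untransfected CHO-K1 host cells lacking M1 receptor as counterscreen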
An asterisk follows results filed as active.

SMILES	CHO-K1 Ca antag	M1 ag	CHRM1 antagonist	M1 PAM parental	CHRM1 PAM	CHO-K1 Ca ag
CC(=O)N1CCOc2ccc(S(=O)(=O)N3CCC(C(=O)NCc4ccc(F)cc4)CC3)cc21	-14	-4	-8	13	5	2
CCc1nc2ccc(C(=O)N3CCCCC3)cn2c1N(C)CCCc1ccccc1	-8	-8	69*	5	-25	1
Cc1c(C(=O)NCc2ccc([N+](=O)[O-])cc2)sc(=O)n1Cc1ccc(-c2ccccc2)cc1	0	4	-6	18	9	0
COCCCNC(=O)CSc1nc2ccccc2c(=O)n1CCc1ccc(S(N)(=O)=O)cc1	7	-2	17	-4	-8	4
CCOC(=O)C1CCCN(C(=S)Nc2cccc(Cl)c2)C1 (stereo not drawn)	4	74*	62*	13	-9	13
COCC1CCCN(C(=O)c2cc(COc3ccc4ncccc4c3)on2)C1 (stereo not drawn)	25*	9	35*	-4	-11	14
O=C(Nc1ccc(Cl)cc1)N1CCC(c2nc(-c3ccccc3Cl)no2)CC1	10	0	20*	6	-17	6
CC(NC(=O)Nc1ccc(Cl)c(Cl)c1)C(c1ccccc1)N1CCOCC1 (stereo not drawn)	14	30*	10	10	3	38*
COc1ccc(Cl)cc1-c1nc(-c2ccc(NC(=O)c3ccncc3)cc2)no1	-2	-3	0	18	1	0
CC/C(C)=N/Nc1cccc([N+](=O)[O-])c1	5	-7	-5	6	6	0
CN(C(=O)c1cncc(Br)c1)C1C2CC3CC(C2)CC1C3 (stereo not drawn)	-1	-8	-6	-3	-1	2
CCc1nc2c(OCc3cc(Cl)cc(Cl)c3)cccn2c1N(C)C(=O)c1ccc(OC)cc1	17	-7	-12	2	-3	0
O=C(CNc1ccc(C(F)(F)F)cc1)Nc1cccc(S(=O)(=O)N2CCCCC2)c1	6	0	24*	9	-11	7
N#C/C(=C(/O)CN1CCCC1)c1nc(-c2ccccc2)cs1	-6	-4	-6	-3	7	0
CCOC(=O)N1CCN(c2ccc(S(=O)(=O)N3CCC(C)CC3)cc2[N+](=O)[O-])CC1	-15	2	-7	4	8	3
OC[C@@H]1CN(CCN2CCOCC2)C[C@H](n2cnc3c(NC4CCCC4)ncnc32)O1	4	0	-7	-1	6	-1
Cc1oc(-c2ccc(Cl)cc2)nc1CN1CCCC(C(=O)NC2CC2)C1 (stereo not drawn)	-11	-6	-2	9	-1	1
CN(C)CCOC(=O)C1(c2ccccc2)CCCC1	-4	-5	100*	13	-23	1
O=C(Nc1ccccc1)c1cc(C2CCCN(C(=O)C3CC3)C2)on1 (stereo not drawn)	-11	-5	-10	28	6	2
Cc1ccc(/C=C/C(=O)NCCCn2ccnc2)cc1	16	-12	10	8	-3	18*
COC(=O)C(NC(=O)c1ccccc1C)(Nc1ncc(S(=O)(=O)c2ccc([N+](=O)[O-])cc2)s1)C(F)(F)F (stereo not drawn)	4	17*	2	16	4	7
CCc1ccc(N(C(=O)c2csnn2)C(C(=O)NC(C)(C)CC)c2cccnc2)cc1 (stereo not drawn)	-6	-3	-5	-4	9	0
O=C(NC1CC2CCCC(C1)N2Cc1ccccc1)C1CCCCC1 (stereo not drawn)	-10	-5	38*	28	-18	0
COc1ccc(CCNC(=S)N2CCC(C(=O)c3ccc(F)cc3)CC2)cc1OC	-4	-1	2	9	0	15*
COc1ccc(C(=O)OCC(=O)c2ccc3c(c2)NC(=O)CO3)cc1S(=O)(=O)N1CCOCC1	-3	0	-4	-5	4	0
SMILES	CHO-K1 Ca antag	M1 ag	CHRM1 antagonist	M1 PAM parental	CHRM1 PAM	CHO-K1 Ca ag
Cn1c(N)c(-c2ccccc2)c2ccc([N+](=O)[O-])cc2c1=O	-5	62*	42*	-6	-24	16*
O=C(NCCCN1CCCC1=O)c1cn(-c2ccccc2)nc1-c1ccccc1	1	-1	-9	-19	13	1
CCCCN(C(C)=O)c1c(CC)nc2ccc(C(=O)NCCCN(C)C)cn12	-4	-4	-3	13	0	1
CCOc1ccc(C(=O)NCC(=O)OCC(=O)Nc2ccc(C)c(S(=O)(=O)N(C)C)c2)cc1	4	-3	-7	-17	8	0
CCOC(=O)c1cnc(-n2[nH]c(C)c(Cc3ccccc3)c2=O)[nH]c1=O	-3	-3	-4	5	8	0
COC(=O)N1c2ccccc2C=Cc2ccccc21	-8	-10	-6	22	2	0
O=C(Nc1ccccn1)c1cccs1	-17	0	-32	20	7	0
COc1ccc(S(=O)(=O)N2CCCC2C(=O)n2nc(C)cc2C)cc1 (stereo not drawn)	30*	-5	6	-15	-7	0
COc1ccc(-c2nc3ccccn3c2NCc2ccc3c(c2)OCO3)cc1	4	-1	13	3	-9	3
COc1cccc(C(c2nnnn2C2CCCC2)N2CCN(C/C=C/c3ccccc3)CC2)c1OC (stereo not drawn)	-15	-6	54*	16	-25	0
COc1ccccc1C(CNc1ncnc2sc(C)c(C)c12)N(C)C (stereo not drawn)	-10	-11	92*	3	-34	3
CCCCCOc1ccc2oc(=O)c3c(c2c1)CCCN3C(=O)CN1CCCC(C(=O)OCC)C1 (stereo not drawn)	7	-4	35*	5	-19	0
CC[N+](C)(C)CC/C=C1/c2ccccc2Sc2ccc(Cl)cc21	0	-6	100*	-6	-24	1
Oc1ccc(C23CCCC2C2(CCCC2)c2ccc(O)cc2O3)c(O)c1 (stereo not drawn)	7	40*	38*	1	-19	24*
CCc1nc2ccc(C(=O)Nc3ccc(OC)c(OC)c3)cn2c1N(CCC(C)C)CCN(C)C	-8	18*	-5	11	-3	0
CC(C)(C)C(O)(CC#CCN1CCCC1)c1ccccc1 (stereo not drawn)	-6	-5	98*	-11	-23	0
Cc1cccc(NC(=O)COC(=O)c2ccccn2)c1	-13	-4	7	-7	-4	2
CCOc1ccc(NS(=O)(=O)c2ccc(C(=O)N3CCCC(C)C3)cc2)cc1 (stereo not drawn)	8	39*	28*	-5	-14	31*
CCCNC(=O)CNC(=O)c1ccc(C#N)cc1	-3	-4	-2	-21	9	0
CN1CC(=O)N2C(c3ccc(Cl)cc3)c3[nH]c4ccccc4c3C[C@H]2C1=O (stereo partly drawn)	9	-3	0	19	0	24*
